About 7,900 targets were measured; listed, in parts, are those with a hit and a random draw of the rest. About 0.6% of all pairs of compound and target were hits. Unmarked numbers belong to inactive results.
Assays:
Experiment in all cases: log2 fold change, soluble protein after heating vs DMSO (PISA); higher = thermal stabilisation; K562 cells, 10 uM, 30 min; active = over 0.2 and 3.5 SD of the protein, either way, in both replicates (recomputed)
erlotinib = compound: C#Cc1cccc(Nc2ncnc3cc(OCCOC)c(OCCOC)cc23)c1 [erlotinib]
Method in brief: (§1)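 K562 cells (2×10^6 cells/mL) were treated with 10 μM compound for 30 min, and aliquots were heated for 3 min over 48°C-58°C. Pooled aliquots were extracted in PBS with 0.5% NP-40 at 4°C, and the supernatant after 21,000xg for 90 min was measured by TMTpro 16plex LC-MS/MS with channel sums equalised. Reported thermal stability, relative to control samples and from duplicates, is a log2 fold change.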

[1] = compound: C/C(=N\NC(=O)C1=CC(=CC=C1)S(=O)(=O)N2CCOCC2)/C3=C(C=CC(=C3)Cl)O
Method in brief: as §1

[2] = compound: C1=CC(=C(C=C1Cl)C2=NC3=NC=CN=C3C(=N2)NC4=CC=NC=C4)F
Method in brief: as §1

[3] = compound: C1=CC(=CC=C1C2=NC3=C(N2)C=C(C=C3)C(=O)N)OC4=CC=C(C=C4)Cl
Method in brief: as §1

[4] = compound: C1=CC2=C(C=CC(=C2)/C=C\3/C(=O)NC(=NCC4=CC=CS4)S3)N=C1
Method in brief: as §1

[5] = compound: C1=CC2=NC=CN=C2C=C1/C=C/3\C(=O)NC(=O)S3
Method in brief: as §1

[6] = compound: C1=CC=C(C=C1)C2=NC(=C(N2)C3=CC=NC=C3)C4=CC(=C(C=C4)Cl)O
Method in brief: as §1

[7] = compound: C1=CC=C2C(=C1)C3=NNC4=CC=CC(=C43)C2=O
Method in brief: as §1

[8] = compound: C1CCN(C1)C(=O)NC2=CC=CC(=C2)NC3=NC=C(C(=N3)NCCC4=CN=CN4)Br
Method in brief: as §1

[9] = compound: C1CN(CCC1(CC2=CC=C(C=C2)Cl)N)C3=NC=NC4=C3C=CN4
Method in brief: as §1

IRAK-1-4 Inhibitor I = compound: C1COCCN1CCN2C3=CC=CC=C3N=C2NC(=O)C4=CC(=CC=C4)[N+](=O)[O-] [IRAK-1-4 Inhibitor I]
Method in brief: as §1

ibrutinib = compound: C=CC(=O)N1CCC[C@@H](n2nc(-c3ccc(Oc4ccccc4)cc3)c3c(N)ncnc32)C1 [ibrutinib]
Method in brief: as §1

[10] = compound: CC(=O)c1cnc2ccc(-c3cc(Cl)c(O)c(Cl)c3)nc2c1N[C@H]1CC[C@H](CN(C)C)CC1
Method in brief: as §1

ralimetinib = compound: CC(C)(C)Cn1c(N)nc2ccc(-c3[nH]c(C(C)(C)C)nc3-c3ccc(F)cc3)nc21 [ralimetinib]
Method in brief: as §1

[11] = compound: CC(C)(O)CC(=O)NCCn1ccc2ncnc(Nc3ccc(Oc4cccc(C(F)(F)F)c4)c(Cl)c3)c21
Method in brief: as §1

[12] = compound: CC(C)C1=C2N=C(C=C(N2N=C1)NCC3=CC=CC=C3)NCCCCCCN
Method in brief: as §1

[13] = compound: CC(C)C[C@@H](C=O)NC(=O)[C@H](CC(C)C)NC(=O)[C@H](CC(C)C)NC(=O)OCc1ccccc1
Method in brief: as §1

pinometostat = compound: CC(C)N(C[C@H]1O[C@@H](n2cnc3c(N)ncnc32)[C@H](O)[C@@H]1O)[C@H]1C[C@@H](CCc2nc3cc(C(C)(C)C)ccc3[nH]2)C1 [pinometostat]
Method in brief: as §1

[14] = compound: CC1=C(C(CC(=O)N1)C2=CC=C(C=C2)C(F)(F)F)C(=O)NC3=C(C=C4C(=C3)C=NN4)F
Method in brief: as §1

[15] = compound: CC1=C(C2=C(C=C1)C(=O)C3=CC=CC=C3N2CCCN)C
Method in brief: as §1

UniProt Q10472, sequence (Q10472 whole entry, looked up): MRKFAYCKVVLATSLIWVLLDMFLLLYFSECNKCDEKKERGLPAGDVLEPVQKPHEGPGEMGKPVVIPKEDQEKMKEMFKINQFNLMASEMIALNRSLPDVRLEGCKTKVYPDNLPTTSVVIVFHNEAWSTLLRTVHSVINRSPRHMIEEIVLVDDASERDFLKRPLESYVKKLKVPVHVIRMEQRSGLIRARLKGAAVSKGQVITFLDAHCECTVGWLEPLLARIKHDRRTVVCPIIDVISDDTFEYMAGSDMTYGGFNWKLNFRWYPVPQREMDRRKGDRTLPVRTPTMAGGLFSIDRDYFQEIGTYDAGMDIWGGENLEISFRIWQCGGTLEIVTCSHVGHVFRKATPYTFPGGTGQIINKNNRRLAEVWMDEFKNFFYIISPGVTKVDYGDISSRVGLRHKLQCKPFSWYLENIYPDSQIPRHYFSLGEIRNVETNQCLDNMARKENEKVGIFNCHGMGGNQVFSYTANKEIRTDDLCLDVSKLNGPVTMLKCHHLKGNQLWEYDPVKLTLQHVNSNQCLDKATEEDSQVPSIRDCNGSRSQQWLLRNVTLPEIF
UniProt Q8IVV7, sequence (Q8IVV7 whole entry, looked up): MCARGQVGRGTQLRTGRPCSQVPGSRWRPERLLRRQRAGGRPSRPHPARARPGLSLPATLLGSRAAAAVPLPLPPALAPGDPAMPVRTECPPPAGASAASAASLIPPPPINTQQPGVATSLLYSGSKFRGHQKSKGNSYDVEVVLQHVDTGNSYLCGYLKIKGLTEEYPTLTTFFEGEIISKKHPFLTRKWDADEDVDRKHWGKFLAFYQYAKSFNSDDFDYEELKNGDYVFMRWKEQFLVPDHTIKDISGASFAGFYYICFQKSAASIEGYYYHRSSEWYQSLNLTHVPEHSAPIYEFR
UniProt P05114, sequence (P05114 whole entry, looked up): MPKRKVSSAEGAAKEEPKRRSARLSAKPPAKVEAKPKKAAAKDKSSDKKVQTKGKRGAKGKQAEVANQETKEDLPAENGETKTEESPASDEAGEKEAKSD
UniProt Q9NRD1, sequence (Q9NRD1 whole entry, looked up): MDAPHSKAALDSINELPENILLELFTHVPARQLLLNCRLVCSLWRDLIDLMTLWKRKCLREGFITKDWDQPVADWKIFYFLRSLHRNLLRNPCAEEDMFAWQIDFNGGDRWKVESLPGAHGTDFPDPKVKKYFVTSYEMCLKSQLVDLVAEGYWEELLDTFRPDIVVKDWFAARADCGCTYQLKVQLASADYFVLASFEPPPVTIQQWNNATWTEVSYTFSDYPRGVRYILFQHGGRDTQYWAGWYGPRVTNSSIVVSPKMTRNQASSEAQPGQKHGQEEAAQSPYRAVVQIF
UniProt P60520, sequence (P60520 whole entry, looked up): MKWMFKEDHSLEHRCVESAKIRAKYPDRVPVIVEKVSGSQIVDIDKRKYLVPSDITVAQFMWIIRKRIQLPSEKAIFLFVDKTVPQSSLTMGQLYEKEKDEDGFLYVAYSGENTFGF
UniProt P52789, sequence (P52789 whole entry, looked up): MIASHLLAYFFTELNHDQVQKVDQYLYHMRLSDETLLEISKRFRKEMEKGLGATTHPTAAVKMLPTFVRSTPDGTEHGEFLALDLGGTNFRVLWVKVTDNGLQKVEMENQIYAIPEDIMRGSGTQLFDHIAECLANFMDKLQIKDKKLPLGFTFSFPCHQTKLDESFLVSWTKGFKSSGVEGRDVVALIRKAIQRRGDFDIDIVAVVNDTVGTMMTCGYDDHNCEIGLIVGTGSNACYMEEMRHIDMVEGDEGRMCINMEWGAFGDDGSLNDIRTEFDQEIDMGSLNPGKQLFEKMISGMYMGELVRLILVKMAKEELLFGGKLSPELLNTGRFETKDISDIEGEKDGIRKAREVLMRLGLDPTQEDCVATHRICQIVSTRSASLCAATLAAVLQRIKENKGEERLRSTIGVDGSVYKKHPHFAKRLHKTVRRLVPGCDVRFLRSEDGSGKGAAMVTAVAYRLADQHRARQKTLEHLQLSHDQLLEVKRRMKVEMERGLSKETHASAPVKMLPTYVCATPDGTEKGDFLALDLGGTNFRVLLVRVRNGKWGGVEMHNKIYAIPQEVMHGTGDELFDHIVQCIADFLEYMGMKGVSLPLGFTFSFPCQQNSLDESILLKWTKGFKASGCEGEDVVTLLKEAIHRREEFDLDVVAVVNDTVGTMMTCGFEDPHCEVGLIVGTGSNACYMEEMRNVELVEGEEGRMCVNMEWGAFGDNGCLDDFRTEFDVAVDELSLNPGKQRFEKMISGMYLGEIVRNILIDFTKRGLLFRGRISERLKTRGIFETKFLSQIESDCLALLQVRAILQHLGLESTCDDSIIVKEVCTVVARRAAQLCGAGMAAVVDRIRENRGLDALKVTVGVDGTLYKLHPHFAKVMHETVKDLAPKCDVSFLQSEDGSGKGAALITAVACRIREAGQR
UniProt Q92917, sequence (Q92917 whole entry, looked up): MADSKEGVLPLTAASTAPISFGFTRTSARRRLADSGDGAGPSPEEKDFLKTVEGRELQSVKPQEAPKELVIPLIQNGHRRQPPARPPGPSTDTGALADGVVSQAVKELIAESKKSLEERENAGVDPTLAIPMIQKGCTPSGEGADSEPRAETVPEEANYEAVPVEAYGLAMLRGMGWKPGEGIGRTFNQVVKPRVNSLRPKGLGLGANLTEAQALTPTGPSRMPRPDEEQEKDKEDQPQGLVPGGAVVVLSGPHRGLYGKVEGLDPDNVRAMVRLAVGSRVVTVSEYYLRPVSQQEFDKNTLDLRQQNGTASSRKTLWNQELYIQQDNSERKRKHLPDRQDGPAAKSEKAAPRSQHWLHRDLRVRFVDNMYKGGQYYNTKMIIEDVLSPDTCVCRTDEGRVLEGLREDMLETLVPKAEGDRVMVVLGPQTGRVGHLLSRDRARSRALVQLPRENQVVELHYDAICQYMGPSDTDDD
UniProt P08754, sequence (P08754 whole entry, looked up): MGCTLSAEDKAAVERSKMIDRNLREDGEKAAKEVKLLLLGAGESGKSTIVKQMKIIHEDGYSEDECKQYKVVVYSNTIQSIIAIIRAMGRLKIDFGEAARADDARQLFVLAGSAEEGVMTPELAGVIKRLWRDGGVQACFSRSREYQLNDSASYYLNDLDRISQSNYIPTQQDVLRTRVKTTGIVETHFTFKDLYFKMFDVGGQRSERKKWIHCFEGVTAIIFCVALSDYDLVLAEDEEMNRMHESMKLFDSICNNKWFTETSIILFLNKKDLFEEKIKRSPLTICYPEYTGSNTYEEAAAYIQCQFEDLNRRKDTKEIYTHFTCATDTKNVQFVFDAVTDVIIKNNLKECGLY
UniProt Q9Y6M1, sequence (Q9Y6M1 whole entry, looked up): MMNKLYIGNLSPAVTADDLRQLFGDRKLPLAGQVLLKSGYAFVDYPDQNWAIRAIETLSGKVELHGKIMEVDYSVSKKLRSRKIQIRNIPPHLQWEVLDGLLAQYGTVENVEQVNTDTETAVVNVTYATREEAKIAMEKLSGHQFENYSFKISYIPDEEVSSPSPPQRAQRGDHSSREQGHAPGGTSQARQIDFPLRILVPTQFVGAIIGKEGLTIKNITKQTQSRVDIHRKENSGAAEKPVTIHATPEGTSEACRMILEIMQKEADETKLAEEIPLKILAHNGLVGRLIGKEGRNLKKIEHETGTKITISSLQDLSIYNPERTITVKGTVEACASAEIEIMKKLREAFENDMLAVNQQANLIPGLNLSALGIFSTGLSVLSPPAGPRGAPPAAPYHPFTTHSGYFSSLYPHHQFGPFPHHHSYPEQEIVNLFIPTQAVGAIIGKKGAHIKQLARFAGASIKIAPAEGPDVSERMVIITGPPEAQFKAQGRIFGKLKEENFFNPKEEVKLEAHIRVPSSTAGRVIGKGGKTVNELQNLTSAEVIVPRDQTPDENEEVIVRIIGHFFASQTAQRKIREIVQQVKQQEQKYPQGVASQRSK

Target | log2 fold change (erlotinib) | log2 fold change [1] | log2 fold change [2] | log2 fold change [3] | log2 fold change [4] | log2 fold change [5] | log2 fold change [6] | log2 fold change [7] | log2 fold change [8] | log2 fold change [9] | log2 fold change (IRAK-1-4 Inhibitor I) | log2 fold change (ibrutinib) | log2 fold change [10] | log2 fold change (ralimetinib) | log2 fold change [11] | log2 fold change [12] | log2 fold change [13] | log2 fold change (pinometostat) | log2 fold change [14] | log2 fold change [15]
HK2 (UniProt P52789) | -0.068 | 0.037 | 0.051 | 0 | 0.028 | -0.015 | 0.005 | -0.017 | 0.009 | 0.023 | -0.007 | -0.01 | -0.096 | -0.037 | -0.046 | 0.096 | -0.022 | -0.001 | 0.063 | 0.034
HMGN2 (UniProt P05204) | -0.02 | -0.01 | -0.255 | 0.034 | -0.125 | -0.039 | -0.052 | 0.059 | 0.011 | 0.019 | -0.034 | -0.009 | 0.121 | -0.024 | 0.29 | 0.128 | 0.093 | -0.074 | 0.108 | 0.401 (active)
IGF2BP2 (UniProt Q9Y6M1) | -0.013 | -0.083 | -0.255 | -0.015 | 0.158 | 0.014 | 0.007 | 0.075 | 0.057 | 0.075 | -0.168 | 0.048 | -0.011 | 0.209 | 0.037 | -0.249 | 0.106 | 0.477 | 0.087 | -0.054
H2AFX (UniProt P16104) | 0.05 | -0.243 | -0.54 | 0.072 | 0.014 | 0.274 | -0.087 | -0.049 | 0.231 | -0.319 | -0.049 | 0.077 | 0.044 | 0.193 | 0.036 | -0.008 | 0.308 | 0.368 | -0.019 | 1.02 (active)
GNAI3 (UniProt P08754) | -0.078 | -0.038 | -0.01 | 0.205 | 0.021 | 0 | 0.036 | -0.026 | -0.047 | 0.026 | -0.007 | 0.083 | 0.027 | 0.066 | 0.083 | 0.006 | -0.03 | 0.024 | 0.02 | 0.038
GABARAPL2 (UniProt P60520) | 0.065 | 0.013 | 0.021 | -0.02 | 0.072 | 0.016 | 0.077 | 0.008 | -0.027 | -0.021 | 0.107 | -0.018 | -0.076 | 0.008 | -0.028 | -0.269 (active) | -0.007 | -0.103 | 0.016 | -0.015
GPKOW (UniProt Q92917) | 0.099 | 0.116 | 0.016 | 0.016 | 0.057 | 0.013 | -0.016 | 0.029 | -0.011 | 0.001 | -0.016 | -0.005 | -0.172 | -0.08 | -0.026 | -0.184 | 0.006 | 0.047 | -0.034 | 0.056
FBXO6 (UniProt Q9NRD1) | -0.069 | 0.046 | 0.075 | 0.007 | 0.048 | 0.007 | 0.021 | 0.002 | -0.031 | 0 | -0.015 | 0.015 | -0.068 | 0.004 | -0.127 | 0.437 (active) | -0.046 | -0.021 | -0.043 | 0.068
HNRNPK isoform 2 (UniProt P61978) | 0.042 | 0.019 | -0.003 | 0 | 0.058 | -0.008 | -0.013 | -0.024 | 0.011 | 0.02 | -0.014 | -0.014 | -0.161 | -0.054 | -0.025 | -0.283 (active) | 0.003 | -0.033 | 0.005 | -0.062
GALNT1 (UniProt Q10472) | -0.001 | -0.014 | -0.069 | 0.022 | 0.031 | 0.006 | 0.06 | -0.003 | 0.004 | 0.06 | -0.106 | 0.023 | -0.002 | 0.101 | 0.018 | 0.048 | -0.141 | -0.025 | -0.001 | 0.021
GOLGB1 isoform 2 (UniProt Q14789) | -0.152 | -0.045 | -0.312 (active) | -0.055 | 0.099 | 0.071 | -0.049 | -0.059 | -0.059 | -0.08 | -0.023 | -0.032 | 0.031 | 0.045 | 0.05 | 0.065 | 0.082 | 0.102 | 0.048 | -0.051
HMGN1 (UniProt P05114) | -0.069 | -0.114 | -0.011 | 0.066 | -0.114 | 0.045 | -0.062 | -0.059 | 0.029 | -0.028 | -0.006 | 0.049 | 0.064 | 0.032 | 0.166 | 0.148 | 0.042 | -0.022 | 0.014 | 0.294 (active)
GID4 (UniProt Q8IVV7) | -0.033 | 0.017 | 0.005 | 0.028 | -0.046 | 0.003 | -0.072 | -0.018 | 0.042 | -0.005 | – | 0.035 | 0.025 | -0.019 | 0.016 | 0.028 | 0.027 | – | 0.023 | -0.071

Source: the supplement of paper PMC10849652
